Data: PubChem BioAssay AID1159580 (chemical genetic matrix, 2015)
Where “and” joins values, the source holds several entries; their conditions need not be identical. Equal entries are not always repeated. The whole screen tested about 5,500 compounds, of which about 2,000 (36%) were called active. Not shown: some 18% with an inconclusive outcome. Rule as the data show it: active = normalized growth mostly below about 0.91 (no sharp cut-off); inconclusive = no clear call, values can overlap the other calls; inactive = mostly above about 0.92. The list shows a part of the results.

Assay: chemical genetic growth profiling, strain panel (AID 1159580);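 also: tested at 20 µM; growth read once vehicle control cultures reached saturation at 30 °C; 1 = growth at the plate median or of vehicle wells; lower values mean less growth of the strain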
Conditions: S. cerevisiae deletion strains, growth OD

Measured: normalized growth

COc1ccc2ccc(=O)oc2c1
inactive: locus YAL013W, strain DEP1, active compounds read low 1.01 | locus YAL021C, strain ccr4, active compounds read low 1 | locus YAL026C, strain drs2, active compounds read low 1 | locus YAL030W, strain snc1, active compounds read low 1 | locus YBL061C, strain skt5, active compounds read low 1 | locus YBR009C, strain hhf1, active compounds read low 1.02 | locus YBR021W, strain FUR4, active compounds read low 0.997 | locus YBR023C, strain chs3, active compounds read low 1.01 | locus YBR171W, strain sec66, active compounds read low 0.988 | locus YBR229C, strain ROT2, active compounds read low 1.02 | locus YBR231C, strain swc5, active compounds read low 0.987 | locus YBR279W, strain paf1, active compounds read low 1 | locus YCL011C, strain gbp2, active compounds read low 0.98 | locus YCL016C, strain dcc1, active compounds read low 1 | locus YCL029C, strain bik1, active compounds read low 0.999 | locus YCL061C, strain MRC1, active compounds read low 1 | locus YCL069W, strain vba3, active compounds read low 0.988 | locus YCR088W, strain abp1, active compounds read low 0.992 | locus YDL005C, strain med2, active compounds read low 0.996 | locus YDL035C, strain GPR1, active compounds read low 1.04 | locus YDL040C, strain nat1, active compounds read low 1 | locus YDL074C, strain BRE1, active compounds read low 1.04 | locus YDL101C, strain DUN1, active compounds read low 1.01 | locus YDL185W, strain tfp1, active compounds read low 1.03 | locus YDL192W, strain arf1, active compounds read low 1.01 | locus YDR001C, strain nth1, active compounds read low 0.991 | locus YDR069C, strain doa4, active compounds read low 0.99 | locus YDR101C, strain arx1, active compounds read low 0.985 | locus YDR137W, strain rgp1, active compounds read low 0.977 | locus YDR150W, strain NUM1, active compounds read low 1.01 | locus YDR159W, strain sac3, active compounds read low 0.973 | locus YDR162C, strain NBP2, active compounds read low 1.03 | locus YDR195W, strain ref2 1.01 | locus YDR297W, strain sur2, active compounds read low 1 | locus YDR318W, strain mcm21, active compounds read low 1.02 | locus YDR334W, strain swr1, active compounds read low 0.987 | locus YDR335W, strain msn5, active compounds read low 0.998 | locus YDR388W, active compounds read low 1.04 | locus YDR392W, strain spt3, active compounds read low 0.964 | locus YDR502C, strain sam2, active compounds read low 1.02 | locus YEL003W, strain gim4, active compounds read low 1.01 | locus YEL037C, strain rad23, active compounds read low 1 | locus YEL061C, strain CIN8 (second series), active compounds read low 0.983 | locus YEL061C, strain CIN8, active compounds read low 1.01 | locus YER015W, strain faa2, active compounds read low 1 | locus YER016W, strain bim1, active compounds read low 1 | locus YER110C, active compounds read low 1.02 | locus YER111C, strain swi4, active compounds read low 0.998 | locus YER155C, strain BEM2 (second series), active compounds read low 0.97 | locus YER155C, strain BEM2, active compounds read low 1 | locus YER167W, strain BCK2, active compounds read low 1.01 | locus YFR010W, strain ubp6, active compounds read low 0.98 | locus YGL078C, strain dbp3, active compounds read low 1.01 | locus YGL086W, strain mad1, active compounds read low 1.02 | locus YGL167C, strain pmr1, active compounds read low 1.02 | locus YGL173C, strain kem1, active compounds read low 1.02 | locus YGL227W, strain vid30, active compounds read low 0.983 | locus YGL240W, strain doc1, active compounds read low 0.973 | locus YGL248W, strain PDE1, active compounds read low 1.05 | locus YGL253W, strain hxk2, active compounds read low 0.986 | locus YGR135W, strain pre9, active compounds read low 1.01 | locus YGR252W, strain gcn5, active compounds read low 0.964 | locus YHR013C, strain ard1, active compounds read low 1.04 | locus YHR027C, strain rpn1, active compounds read low 0.999 | locus YHR030C, strain SLT2, active compounds read low 1.02 and 0.994 | locus YHR079C, strain IRE1 (second series), active compounds read low 1.01 | locus YHR079C, strain IRE1, active compounds read low 0.997 | locus YHR094C, strain hxt1, active compounds read low 1.04 | locus YHR129C, strain ARP1, active compounds read low 1.02 | locus YHR142W, strain chs7, active compounds read low 1.01 | locus YHR200W, strain rpn10, active compounds read low 1.01 | locus YIL066C, strain RNR3, active compounds read low 1.02 | locus YIL073C, strain SPO22, active compounds read low 1.11 | locus YIL125W, strain kgd1, active compounds read low 1.03 | locus YIR030C, strain dcg1, active compounds read low 1.01 | locus YJL092W, strain hpr5, active compounds read low 0.998 | locus YJL095W, strain BCK1 (second series), active compounds read low 1.01 | locus YJL095W, strain BCK1, active compounds read low 1.01 and 1.02 | locus YJL115W, strain asf1, active compounds read low 0.992 | locus YJL129C, strain trk1, active compounds read low 0.99 | locus YJL134W, strain LCB3, active compounds read low 1.01 | locus YJL154C, strain vps35, active compounds read low 0.999 | locus YJL164C, strain tpk1, active compounds read low 1.02 | locus YJL166W, strain qcr8, active compounds read low 1.01 | locus YJL168C, strain set2, active compounds read low 1.02 | locus YJL187C, strain SWE1 (second series), active compounds read low 1.02 | locus YJL187C, strain SWE1, active compounds read low 0.995 | locus YJR066W, strain TOR1, active compounds read low 0.934 | locus YKL009W, strain mrt4, active compounds read low 1 | locus YKL068W, active compounds read low 1.04 | locus YKL085W, strain MDH1 (second series), active compounds read low 1.02 | locus YKL085W, strain MDH1, active compounds read low 1.02 | locus YKL160W, strain elf1, active compounds read low 1.02 | locus YKR001C, strain vps1, active compounds read low 1.03 | locus YKR026C, strain gcn3, active compounds read low 0.98 | locus YKR091W, strain srl3, active compounds read low 1.02 | locus YLL001W, strain dnm1, active compounds read low 0.985 | locus YLL026W, active compounds read low 1 | locus YLL041C, strain sdh2, active compounds read low 0.996 | locus YLR027C, strain aat2, active compounds read low 0.992 | locus YLR039C, strain RIC1, active compounds read low 1.15 | locus YLR058C, strain SHM2, active compounds read low 1.02 | locus YLR102C, strain apc9, active compounds read low 1.03 | locus YLR113W, strain HOG1, active compounds read low 1.02 | locus YLR221C, strain rsa3, active compounds read low 0.987 | locus YLR258W, strain gsy2, active compounds read low 1.02 | locus YLR262C, strain YPT6 (second series), active compounds read low 1.02 | locus YLR268W, strain sec22, active compounds read low 1.02 | locus YLR320W, strain mms22, active compounds read low 0.993 | locus YLR330W, strain CHS5, active compounds read low 1.03 | locus YLR342W, strain FKS1 (second series), active compounds read low 1.05 | locus YLR342W, strain FKS1, active compounds read low 1 | locus YLR357W, strain rsc2, active compounds read low 0.984 | locus YLR370C, strain arc18, active compounds read low 0.989 | locus YLR371W, strain rom2, active compounds read low 1.05 | locus YLR384C, strain iki3, active compounds read low 0.995 | locus YLR418C, strain cdc73, active compounds read low 1.02 | locus YML016C, strain PPZ1, active compounds read low 1.02 | locus YML032C, strain rad52, active compounds read low 0.997 | locus YML120C, strain ndi1, active compounds read low 0.999 | locus YML124C, strain tub3, active compounds read low 1.02 | locus YMR058W, strain fet3, active compounds read low 0.98 | locus YMR078C, strain ctf18, active compounds read low 1.01 | locus YMR125W, strain sto1, active compounds read low 0.984 | locus YMR129W, active compounds read low 1.01 | locus YMR205C, strain PFK2, active compounds read low 1.06 | locus YMR223W, strain ubp8, active compounds read low 1.02 | locus YMR231W, strain pep5, active compounds read low 0.996 | locus YMR307W, strain GAS1, active compounds read low 1.09 | locus YNL067W, strain RPL9B, active compounds read low 1.01 | locus YNL071W, strain lat1, active compounds read low 1.01 | locus YNL153C, strain GIM3, active compounds read low 1.01 | locus YNL183C, strain NPR1, active compounds read low 0.949 | locus YNL209W, strain ssb2, active compounds read low 1.01 | locus YNL233W, strain BNI4, active compounds read low 1.04 | locus YNL248C, strain rpa49, active compounds read low 0.974 | locus YNL250W, strain rad50, active compounds read low 1.07 | locus YNL271C, strain bni1, active compounds read low 1.01 | locus YNL298W, strain CLA4, active compounds read low 0.997 | locus YNL307C, strain MCK1, active compounds read low 1.03 | locus YNL322C, strain KRE1 (second series), active compounds read low 1 | locus YNL322C, strain KRE1, active compounds read low 1 | locus YNR049C, strain mso1, active compounds read low 1 | locus YNR052C, strain pop2, active compounds read low 1.04 | locus YOL006C, strain TOP1, active compounds read low 1.09 | locus YOL012C, strain htz1 0.887 | locus YOL147C, strain pex11, active compounds read low 1.02 | locus YOR001W, strain rrp6, active compounds read low 0.954 | locus YOR061W, strain CKA2, active compounds read low 1.02 | locus YOR069W, strain VPS5, active compounds read low 0.999 | locus YOR070C, strain gyp1, active compounds read low 1.01 | locus YOR080W, strain dia2, active compounds read low 1 | locus YOR083W, strain WHI5, active compounds read low 1.06 | locus YOR106W, strain vam3, active compounds read low 1.01 | locus YOR136W, strain idh2, active compounds read low 1.01 | locus YOR144C, strain elg1, active compounds read low 1.01 | locus YOR184W, strain ser1, active compounds read low 1 | locus YOR231W, strain MKK1, active compounds read low 1.01 | locus YOR265W, strain rbl2, active compounds read low 0.996 | locus YOR270C, strain vph1, active compounds read low 1.07 | locus YOR290C, strain snf2, active compounds read low 0.995 | locus YOR316C, strain cot1, active compounds read low 1.01 | locus YPL051W, strain arl3, active compounds read low 0.995 | locus YPL055C, strain LGE1, active compounds read low 1.07 | locus YPL078C, strain atp4, active compounds read low 1.01 | locus YPL106C, strain sse1, active compounds read low 0.98 | locus YPL240C, strain hsp82, active compounds read low 0.995 | locus YPL241C, strain CIN2, active compounds read low 1.02 | locus YPL256C, strain CLN2, active compounds read low 0.994 | locus YPR119W, strain clb2, active compounds read low 1.01 | locus YPR141C, strain kar3, active compounds read low 1.01 | locus YPR163C, strain tif3, active compounds read low 1.02 | locus YPR167C, strain met16, active compounds read low 1.02 | strain wtn01, active compounds read low 1.01
